USP30 block – blocks human USP30 ubiquitin-rhodamine cleavage; Q70CQ3; purified USP30, Ub-rhodamine cleavage fluorescence; inhibition, % at 25 µM; actives 5.3% (n = 47,000)
USP17 block – blocks human USP17 ubiquitin-rhodamine cleavage. purified USP17, Ub-rhodamine cleavage fluorescence, 3 h. inhibition, % at 50 µM. actives 6.5% (n = 47,000). AID 1645855
UCHL1 inh – blocks human UCHL1 ubiquitin-rhodamine cleavage; P09936; purified UCHL1, Ub-rhodamine cleavage fluorescence; inhibition, % at 20 µM; actives 0.2% (n = 47,000)
Target sequence (P09936 whole entry, looked up): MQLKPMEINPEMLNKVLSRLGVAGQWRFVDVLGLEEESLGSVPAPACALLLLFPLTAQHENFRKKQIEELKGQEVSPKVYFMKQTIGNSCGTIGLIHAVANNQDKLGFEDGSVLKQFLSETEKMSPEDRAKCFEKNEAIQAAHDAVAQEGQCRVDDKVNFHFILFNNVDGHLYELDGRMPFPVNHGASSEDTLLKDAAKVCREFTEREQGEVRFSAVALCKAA
USP8 block – inhibitors of human USP8 deubiquitinase | P40818 | purified USP8, Ub-rhodamine cleavage fluorescence, 30 min | AID 1645853 | inhibition, % at 20 µM | actives 4.2% (n = 47,000)
USP7 inh – human USP7 deubiquitinase inhibition | Q93009 | purified USP7, Ub-rhodamine cleavage fluorescence | inhibition, % at 20 µM | actives 0.3% (n = 47,000) | AID 1645854
USP10 inh – inhibitors of human USP10 deubiquitinase; inhibition, % at 20 µM; purified USP10, Ub-rhodamine fluorescence, 60 min; actives 1.1% (n = 47,000); Q14694; AID 1645856
Hits are given with their value; n = inactive; x = no result given. Only some compounds are listed: those with a hit (about 12% of all), similar ones and a draw of the others. No stated cut-off is given here; in the data, active means inhibition above about 30%; inactive means the rest.

SMILES	USP30 block	USP17 block	UCHL1 inh	USP8 block	USP7 inh	USP10 inh
COc1ccc(N2CCN(CC(O)COCc3ccc(Cl)cc3)CC2)cc1 (centres undefined)	n	x	n	n	n	n
O=C(CN1CCOCC1)Nc1ccc(NC(=O)c2ccc(Cl)cc2)cc1	n	n	69	n	n	n
COc1ccc(NS(=O)(=O)c2ccc(C(=O)Nc3cccc(C(C)=O)c3)cc2)cc1	n	46	n	n	n	n
Cc1ccc(O)c(-c2cc(C(=O)Nc3ccccc3Cl)[nH]n2)c1	n	68	n	n	n	n
Fc1ccc(Cn2cc(-c3noc(-c4cccnc4)n3)nn2)cc1	n	n	n	n	n	n
CCOC(=O)Cc1cc(=O)n2[nH]c(C)c(-c3ccc(Cl)cc3)c2n1	n	n	n	n	n	n
COc1ccc(Cc2nnc(Nc3ccc(F)cc3)[nH]c2=O)cc1	n	n	n	52	n	n
CCn1cc(C(=O)N2CCC(c3cc(=O)n4[nH]c(C)cc4n3)CC2)cn1	n	n	n	n	n	n
CC(C)N1CCN(Cc2cn3cc(F)ccc3n2)CC1	n	n	n	n	n	n
O=C(NCC1CCCO1)N1CCCn2nc(-c3cccnc3)cc2C1 (centres undefined)	n	n	n	n	n	n
CCCNC(=O)C1CCN(c2cc(N3CCCCC3)ncn2)CC1	n	n	n	n	n	n
CCCS(=O)(=O)N1CCc2c(c(-c3nnc(-c4ccc(F)cc4)o3)nn2C)C1	n	n	n	n	n	n
O=C1CC(c2ccco2)Cc2nc(N3CCc4ccccc43)ncc21 (centres undefined)	n	37	n	40	n	n
COC(=O)c1ccc(Cn2cnc3ccc(Br)cc3c2=O)o1	n	n	n	n	n	n
COc1cc(-c2noc(-c3ccccc3C)n2)ccc1OCC(=O)NC(C)C	33	n	n	n	n	n
COc1ccc(N(C(=O)CCCC(=O)Nc2ccccn2)C(C(=O)NC2CCCCC2)c2ccc(Cl)cc2)cc1 (centres undefined)	37	33	n	n	n	n
CC(=O)c1ccc(N2CCN(C(=O)c3ccc(-c4noc(C)n4)cc3)CC2)cc1	n	n	n	n	n	n
FC(F)(F)c1cnc(-n2nccc2-c2ccc(Sc3ccccc3)cc2)c(Cl)c1	n	n	n	n	n	n
O=C(COc1cccc2ccc(N3CCC(Cc4ccccc4)CC3)nc12)Nc1cccc(Cl)c1	n	39	n	84	n	n
Cc1ccc(COc2cc(C(=O)NCc3ccccc3C)c3ccccc3n2)cc1	43	n	n	n	n	n
Cc1cc(=O)n2[nH]c(CNc3cccc(Cl)c3)nc2n1	n	n	n	n	n	n
CSc1ncc2c(=O)n(CC(=O)Nc3cc(Cl)ccc3C)cnc2n1	x	n	n	n	x	n
COc1ccccc1NC(C)C(=O)N1CC(=O)Nc2ccccc21 (centres undefined)	n	n	n	n	n	n
Cc1noc(-c2cc(=O)n(CC(=O)NCc3ccccc3F)c3ccccc23)n1	46	58	n	n	n	n
O=C(c1ccc2nc(C(F)(F)F)[nH]c2c1)N1CCN(c2ccccn2)CC1	n	n	n	n	n	n
SMILES	USP30 block	USP17 block	UCHL1 inh	USP8 block	USP7 inh	USP10 inh
O=C(COc1ccccc1-c1nc(-c2ccccc2)no1)Nc1ccccc1	n	n	n	n	n	n
Cc1ccc(-c2cn(CC(=O)NCc3ccc(F)cc3)c(=O)o2)cc1	n	n	n	n	n	n
COc1ccccc1NS(=O)(=O)c1cc(NC(=O)CC(=O)c2ccc([N+](=O)[O-])cc2)ccc1C	n	x	n	68	n	33
Cc1oc(C2CCN(C(=O)NC3CCCCC3)CC2)nc1C(=O)N1CCOCC1	x	n	n	n	n	n
O=C(COc1ccccc1-c1nnc(-c2ccccc2)o1)NCc1ccccc1Cl	n	n	n	n	n	n
COc1cccc(C(=O)Oc2ccc3c(=O)c(-c4ccc(OC)c(OC)c4)coc3c2)c1	n	79	n	n	n	n
COc1cccc(C(C)NC(=O)c2ccc(-c3ccc(N4CCCC4)nn3)cc2)c1 (centres undefined)	n	n	n	n	n	n
COc1cccc(NS(=O)(=O)c2ccc(Oc3ccccc3OC)cc2)c1	37	36	n	n	n	n
O=C(Nc1ncc2c(n1)CC(c1ccco1)CC2=O)c1ccco1 (centres undefined)	n	n	n	n	n	n
Cc1ccc2c(C)nc(Nc3ncc4c(n3)CC(c3ccco3)CC4=O)nc2c1 (centres undefined)	38	59	n	61	n	n
O=C(Oc1ccc2c(c1)OCO2)C(c1ccccc1)c1ccccc1	n	n	n	31	n	n
COc1ccc(-c2nc3sc4c(c3c(=O)[nH]2)CCCCCC4)c(OC)c1	34.0	31.1	n	n	n	n
O=C(NC1CC1)c1cc(-c2ccco2)nc2onc(-c3ccccc3)c12	n	31.4	n	n	n	n
O=C(COc1ccc(N2CC(C(=O)NCc3ccccc3)CC2=O)cc1)Nc1ccc(F)cc1 (centres undefined)	57.9	60.3	n	64.0	n	n
CC1OC1C(=O)[C@]1(O)[C@H](C)[C@@H](O)[C@@]23O[C@@]2([C@H](O)c2c(O)cccc2C3=O)[C@H]1O (some centres undefined)	n	73	n	n	n	n
Cc1ccc(N(CC(=O)N2CCCc3ccccc32)S(=O)(=O)c2ccc3c(c2)OCCO3)cc1	32	n	n	n	n	n
O=C(O)c1ccc(OC(=O)C(c2ccccc2)c2ccccc2)cc1	n	n	n	n	n	n
CCN1CCC2(CC1)OC(=O)C(C)=C2C(=O)N1CCN(c2ncccn2)CC1	n	n	n	n	n	n
CN(C)S(=O)(=O)c1cccc(NC(=O)c2ccc(N3CCCC3=O)cc2)c1	32	48	n	n	n	n
COc1ccc(N2CCn3c(SCC(=O)Nc4cc(C)cc(C)c4)nnc32)cc1	34.7	x	n	49.9	n	n
CCN1CCN(c2cc(C)c3cc(NC(=O)c4ccco4)ccc3n2)CC1	n	n	n	47.5	n	n
Cn1cc2nc(SCC(=O)Nc3ccc(Cl)cc3F)n(CC3CC3)c(=O)c2n1	n	n	n	32	n	n
COc1ccc(Cn2c(Oc3ccccc3C)nc3c2c(=O)n(C)c(=O)n3C)cc1	32	n	n	n	n	n
O=C(Nc1cc(F)c2nc(N3CCOCC3)ccc2c1)c1ccc(Br)o1	n	84.6	n	85.8	n	n
COCCn1c(=O)[nH]c2cc(C(=O)Nc3ccc(C(N)=O)cc3)ccc2c1=O	n	n	n	n	n	n
COc1ccccc1C(=O)N(Cc1ccccc1F)C1CCS(=O)(=O)C1 (centres undefined)	n	n	n	n	n	n
Cc1ccn2cc(-c3ccc(NC(=O)Cc4ccccc4)cc3)nc2n1	n	n	n	n	n	n
COc1ccc(-c2nc3n(n2)C(CC(=O)Nc2cccc4ccccc24)C(=O)N3)cc1 (centres undefined)	52.1	n	n	51.4	n	40.5
Cc1cc(-c2ccc(S(=O)(=O)NCc3ccc(Cl)cc3)s2)on1	59.2	76.5	n	n	n	n
